Rows were chosen to be rich in hits. Some 6.6% of all compounds tested hit in one or more screens of this group.
KB-V1 MDR tox: KB-V1 MDR subline cytotoxicity | Potency, µM (titrated, usually from 46.1 µM), hits mostly cytotoxic | KB-V1 MDR cells viability, CellTiter-Glo, 72 h | 400,000 tested, 3.4% active; note: nearly all actives have a fitted effect of over 60% in size
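qHTS viability screen in drug-selected KB-V1 MDR cells: 72 h compound treatment at 37 degrees C, ATP luminescence end point.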
TSG101-PTAP inh: blocks PTAP/TSG101 interaction to inhibit HIV-1 budding. Q99816. Fluorescence polarization, FITC-PTAP peptide / Tsg101 binding. Potency, µM (doses to about 115 µM), actives largely listed as inhibitors. 340,000 tested, under 10 active. AID 493005; active = well fitted inhibition curve with a large enough effect in the main read-out, with a control signal flat, not every such curve was filed as active; inconclusive = small, poorly fitted or top-dose-only effect, or effect the other way, or a change in a side signal; inactive = no such curve, though single readings can be large or run the other way
Target sequence (Q99816 whole entry, looked up): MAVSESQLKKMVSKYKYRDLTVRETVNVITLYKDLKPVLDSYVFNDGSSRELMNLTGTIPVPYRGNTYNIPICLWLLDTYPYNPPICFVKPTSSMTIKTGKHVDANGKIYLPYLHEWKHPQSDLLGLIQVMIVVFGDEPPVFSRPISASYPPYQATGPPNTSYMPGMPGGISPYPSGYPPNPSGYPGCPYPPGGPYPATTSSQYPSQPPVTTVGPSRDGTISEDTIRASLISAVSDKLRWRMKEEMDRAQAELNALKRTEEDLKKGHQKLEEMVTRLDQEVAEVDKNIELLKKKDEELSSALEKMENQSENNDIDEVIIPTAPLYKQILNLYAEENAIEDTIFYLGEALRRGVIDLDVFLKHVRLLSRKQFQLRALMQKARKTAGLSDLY
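Compounds were pin-transferred onto Tsg101 binding domain (10 uM final) in HEPES pH 7.5 buffer, then FITC-PTAP peptide was added at 50 nM final. After 20 min at RT, polarization reported peptide displacement across a qHTS concentration series.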
SW480 rereplic: induces DNA re-replication in SW480 colon adenocarcinoma cells; AID 624297; Potency, µM (series often up to 46.1 µM), actives largely listed as activators; SW480 DNA re-replication, Hoechst DNA content imaging, 48 h; 340,000 tested, 1.8% active; note: nearly all actives have a fitted effect of over 55% in size
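Treated cells incubate 48 hr (37 C, 5% CO2), are stained 40 min with Hoechst, and nuclear fluorescence is enumerated; a rise in nuclei with high DNA signal marks re-replication.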
RGS4 inh: blocks human RGS4-accelerated GTP hydrolysis | P49798 | Transcreener GDP fluorescence polarization, RGS4-accelerated GTP hydrolysis | Potency, µM (highest dose often 114 µM), usual class: inhibitors | 390,000 tested, 0.039% active; note: nearly all actives have a fitted effect of over 75% in size
Target sequence (P49798 whole entry, looked up): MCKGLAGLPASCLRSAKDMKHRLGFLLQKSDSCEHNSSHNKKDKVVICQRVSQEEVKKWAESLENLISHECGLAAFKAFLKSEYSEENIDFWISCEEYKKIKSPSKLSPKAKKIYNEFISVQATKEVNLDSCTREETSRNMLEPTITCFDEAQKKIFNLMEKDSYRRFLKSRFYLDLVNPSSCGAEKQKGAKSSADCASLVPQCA
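MLSMR compounds (23 nl, pin-transferred) preincubated 10 min at room temperature with a 500nM (2x) first reagent, then RGS4 at 900nM (2x) plus Transcreener GDP mix added; fluorescence polarization (620/688 nm) read before and after 90 min at 30 °C.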
KB-3-1 cytotox: kills parental KB-3-1 adenocarcinoma cells; KB-3-1 viability, CellTiter-Glo ATP luminescence, 72 h; Potency, µM (titrated, usually from 46.1 µM), usual class: cytotoxic; 400,000 tested, 1.4% active; note: nearly all actives have a fitted effect of over 60% in size
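Cytotoxicity measured as CellTiter-Glo luminescence after 72 h at 37 C. Compound titrations were pinned onto drug-naive KB-3-1 parental adenocarcinoma cells grown in DMEM with 10% FBS, and normalized data fitted to concentration-response curves.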
MCF10A rerep: inducers of DNA re-replication in MCF 10A breast cells | Potency, µM (titrated, usually from 46.1 µM), hits mostly activators | 350,000 tested, 2.9% active | AID 624296 | MCF 10A DNA re-replication, Hoechst nuclear intensity, 48 h; note: nearly all actives have a fitted effect of over 50% in size
Numbers stand for hits; i = inactive; ? = inconclusive; nt = not tested or not shown; [ ] = dose if it differs, or a comment. Unless noted, calls come from the whole dose curve; as a rule, active = well fitted curve in the direction sought with a large enough effect; inconclusive = small, poorly fitted or top-dose-only effect, or another doubt; inactive = no such curve, though single readings can be large; an effect the other way counts as inactive or inconclusive.

SMILES	KB-V1 MDR tox	TSG101-PTAP inh	SW480 rereplic	RGS4 inh	KB-3-1 cytotox	MCF10A rerep
Cn1c(SCC(=O)NC2CCCC2)nnc1-c1ccncc1	i	i	i	i	i	i
COc1ccc(OC)c2[nH]c(=O)c(CCNC(=O)COc3ccccc3)cc12	9.2µM	i	i	i	i	i
C=CCN(c1ccc(OC)cc1)S(=O)(=O)c1ccc(Cl)c(C(=O)OCC(=O)c2c(N)n(C)c(=O)n(C)c2=O)c1	16µM	i	i	i	i	i
COc1ccc(-c2cc(C(F)F)n3ncc(C(=O)N4CCc5ccccc54)c3n2)cc1	?	i	7.3µM	?	i	4.6µM
COc1cccc(N(C(=O)c2snc(C(N)=O)c2N)C(C(=O)NCC2CCCO2)c2cccs2)c1 (configuration not stated)	?	i	i	i	i	i
COc1cccc(CN(C)C(=O)c2ccc(OCC(=O)Nc3cccc(C(F)(F)F)c3)c(OC)c2)c1	4.1µM	i	i	i	?	i
COc1ccc(C2C(C(C)=O)=C(O)C(=O)N2c2nccs2)cc1OC (configuration not stated)	i	i	i	i	i	i
COC(=O)c1ccccc1NC(=O)Cn1cc(S(=O)(=O)Cc2ccccc2F)c2ccccc21	i	nt	nt	i	i	nt
CCCCN(C)CC(O)Cn1cc(/C=C/C(=O)c2ccc(OC)c(OC)c2)c2ccccc21 (configuration not stated)	i	nt	nt	i	?	nt
O=C(Nc1ccc(Br)cc1)c1cc(S(=O)(=O)N2CCc3ccccc32)ccc1F	i	nt	nt	i	i	nt
Cc1cccc(OCCCCc2c(C)n[nH]c2C)c1	i	i	?	i	i	?
COc1ccc(NC(=O)C2(C)Cc3c(-c4cccc(C(N)=O)c4)ccnc3O2)cn1 (configuration not stated)	i	nt	nt	nt	9.2µM	nt
CCOc1ccc(NC(=O)c2oc3ccccc3c2NC(=O)C2CCCCC2)cc1	?	nt	nt	i	i	nt
Cc1ccc2nc(SCC(=O)Nc3ccc(F)c([N+](=O)[O-])c3)[nH]c2c1	21µM	i	i	i	i	?
COc1ccc2sc(N(Cc3cccnc3)C(=O)c3cccs3)nc2c1	?	nt	nt	i	16µM	nt
CC(C)(C)OC(=O)N1CCC(c2nnc(SCc3cccc(Cl)c3)o2)CC1	18µM	nt	nt	i	i	nt
Cc1ccc2c(c1)c1ncnc(N3CCOCC3)c1n2C	23µM	i	i	i	i	?
COc1cc2c(cc1OC)C1(Nc3c-2c(C)nn3-c2ccccc2)C(=O)Nc2ccccc21 (configuration not stated)	i	i	i[9.22 µM]	i	i	?
Cc1ccc(NC2SC(=O)N(Cc3cccc(C(=O)O)c3)C2=O)cc1 (configuration not stated)	i	i	i	i[11.4 µM]	i	i
COc1ccc(N/C=C/c2nc(SC)nnc2C)cc1	i	i	14.6µM	i	i	?
CCCn1cc(S(=O)(=O)c2ccc(CC)cc2)c(=O)c2ccccc21	i	nt	nt	i	i	nt
CN(C)S(=O)(=O)c1cccc(-c2cn3ccccc3n2)c1	i	i	i	i	i	i
Oc1cc(NCc2ccc(F)cc2)cc2cccnc12	i	i	?	i	6.5µM	?
COc1ccc(OC)c(C2C3=C(COC3=O)Nc3cc4c(cc32)OCO4)c1 (configuration not stated)	1.16µM	i	0.146µM	i	0.058µM	0.259µM
Cc1nn(-c2ccccc2)c(N)c1N=Nc1cccnc1	i	i	i	i	i	i
SMILES	KB-V1 MDR tox	TSG101-PTAP inh	SW480 rereplic	RGS4 inh	KB-3-1 cytotox	MCF10A rerep
O=C(Nc1ccc(F)cc1)c1oc2ccccc2c1NC(=O)C1CCCC1	13µM	i	i	i	i	i
CN(C)c1ccc(N=Cc2ccnc3ccccc23)cc1	i	nt	nt	nt	i	nt
Cc1cc(Br)cc2c(C(=O)NCC3CCCO3)cc(-c3cccs3)nc12 (configuration not stated)	nt	i	?	i	nt	15µM
O=C(Nc1cccc(Cl)c1N1CCOCC1)c1ccc([N+](=O)[O-])o1	i	i	i	i	?	i
Cc1c(C(=O)Nc2ccc(F)cc2)oc2ccc(S(=O)(=O)N3CCCCCC3)cc12	i	nt	nt	i	i	nt
COc1ccc(S(=O)(=O)NCc2cccnc2)cc1NC(=O)c1ccc(Cl)cc1	?	i	i	i	i	i
COc1cc(NC(=S)N2CCN(c3ccccn3)CC2)c(OC)cc1Cl	18.4µM	i	i	?	i	i
CC1(C)C(=O)N(CC(=O)Nc2cccc(F)c2)c2ccc(S(=O)(=O)N3CCCCC3)cc21	i	nt	nt	i	i	nt
COc1ccc(Cn2c(C(=O)O)c(CNCc3ccco3)c3ccc(OC)cc32)cc1	i	nt	nt	i	i	nt
CC(C)(C)N1CC(c2nc3ccccc3n2Cc2ccc(Cl)cc2)CC1=O (configuration not stated)	15µM	i	i	i	i	i
COc1cc(C)c(C(C)C)cc1S(=O)(=O)n1cnc(C)c1	?	i	5.2µM	i	5.2µM	?
CCCn1c(SCC(=O)NC2CCCC2)nnc1C(C)C	i	i	18µM	i	i	i
CCn1c(COc2ccc(C)cc2)nnc1SCc1nc2ccccc2[nH]1	2.59µM	i	i	i	i	i
O=C1NC(=S)SC1=Cc1ccc2c(c1)OCO2	?	i	i	i	?	?
COCCNC(=O)c1cn(C)c2ccc(S(=O)(=O)N3CCCCC3)cc2c1=O	i	i	i	i	23.1µM	i
Cc1ccc2oc(-c3ccc(Cl)c(NC(=O)c4cc5ccccc5o4)c3)nc2c1	i	nt	nt	i	i	nt
CCc1ccccc1NC(=O)CSc1nc2ncccc2o1	i	nt	nt	i	i	nt
OCCN1CCN(CC/C=C2/c3ccccc3Sc3ccc(Cl)cc32)CC1	i	i	i	i	i	4.6µM
COc1cccc(/C=N/NC(=O)CCn2cnc3ccccc32)c1	i	i	3.7µM	i	i	?
C=CCN1C(c2ccccc2)=CS/C1=C(\C#N)c1nnc2n1CCCCC2	?	i	i	i	i	i
COc1cccc(CNC(=O)c2c(C)nn(-c3ccc(F)cc3)c2-n2cccc2)c1	9.2µM	nt	nt	i	i	nt
Clc1cccc(Cl)c1/C=N/Nc1c(Cl)cncc1Cl	?	i	8.2µM	i	4.6µM	2.6µM
O=c1[nH]c2cc3ccccc3cc2nc1-c1nnnn1C1CCCC1	i	nt	nt	nt	5.8µM	nt
CC1(C)Cc2c(C#N)c(N3CCN(C(=O)c4ccco4)CC3)nc(-c3ccco3)c2CS1	5.8µM	i	?	?	i	?
CC(=O)c1cccc(NC(=O)Nc2cnn(Cc3ccc(Cl)cc3Cl)c2)c1	18.4µM	i	i	i	?	?
CN1/C(=C\C(=O)COc2ccc3c(c2)OCO3)C(C)(C)c2ccccc21	?	i	?	i	?	13µM
C=C1NN(Cc2ccccc2)C(=O)N1c1ccc(OC)cc1	i	nt	nt	nt	i	nt
CCc1c(C2CC2)ncn1Cc1cccc(-c2ccccc2)c1	i	nt	nt	nt	15µM	nt

Screening results deposited in PubChem by National Center for Advancing Translational Sciences (NCATS).
